# Compound activity (PubChem BioAssay)
# Compounds with a hit are over-represented: about 4.1% of the library has one in this group of screens.
# DAX1 inh-1 = blocks DAX1 repression of SF-1 activated StAR promoter; HEK293T StAR-luciferase reporter, SF-1/DAX-1 repression relief; inhibition, % at 6.8 µM; 370,000 compounds, 1.1% hits; AID 652010;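 active = inhibition above the mean over all tested compounds plus 3 SD, cut at about 3.6% in these data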;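 also: higher inhibition means more luminescence from relief of DAX-1 repression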
# DAX1 inh-2 = inhibits human nuclear receptor DAX1; AID 504766; 340,000 compounds, 0.99% hits; inhibition, % at 6.75 µM; HEK293 Gal4-DAX1 luciferase reporter, luminescence; P51843;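 active = inhibition above the mean over all tested compounds plus 3 SD, cut at about 4.2% in these data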;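 also: inhibition shows as a rise in luminescence from relieved DAX1 repression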
# Target sequence (P51843 207-470 limits assumed): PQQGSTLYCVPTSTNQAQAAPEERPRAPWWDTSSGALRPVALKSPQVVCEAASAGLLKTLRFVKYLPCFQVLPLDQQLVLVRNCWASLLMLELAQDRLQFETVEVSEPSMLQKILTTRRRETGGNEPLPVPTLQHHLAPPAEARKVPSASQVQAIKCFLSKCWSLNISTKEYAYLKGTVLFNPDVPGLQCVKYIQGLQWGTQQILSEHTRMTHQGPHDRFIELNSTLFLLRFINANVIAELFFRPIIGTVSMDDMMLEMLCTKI
# hcDAF-12 act = activates DAF-12 receptor from parasite H. contortus; HEK293 hcDAF-12 lit1-tk-luc reporter, luminescence; 0% DMSO, 100% Δ7-dafachronic acid; activation, % at 6.8 µM; 370,000 compounds, 1.4% hits; AID 652067;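 active = activation above the mean of all tested compounds plus 3 SD, cut at about 5.5% in these data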
# hgDAF-12 ag = agonists of H. glycines DAF-12 nuclear receptor. HEK293 GAL4-hgDAF12 UAS-luciferase reporter, agonist luminescence; normalized to butyrate control. activation, % at 6.8 µM. AID 687014. 370,000 compounds, 1.8% hits;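 active = activation above a cutoff set at the mean of all screened compounds plus 3 SD, cut at about 10% in these data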
# ssDAF-12 act = S. stercoralis DAF-12 activation, primary screen. HEK293 ssDAF-12/GRIP1 lit1-tk-luc reporter, luminescence; % of 3 µM dafachronic acid response. activation, % at 6.8 µM. 370,000 compounds, 1% hits;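 active = activation above the mean over all tested compounds plus 3 SD, cut at about 0.9% in these data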
# Hits are given with their value; n = inactive; x = no result shown.
SMILES,DAX1 inh-1,DAX1 inh-2,hcDAF-12 act,hgDAF-12 ag,ssDAF-12 act
CC(/C=C/C=C/c1ccccc1)=N/NC(=O)c1ccc2c(c1)OCCO2,n,n,n,n,1.2
CC(C)Oc1ccc(-c2csc(N3CCC(C(N)=O)CC3)n2)cc1,x,x,n,11,n
CCc1c(-c2ccccc2Br)ncn1CCc1ccccc1OC,n,x,n,n,n
O=C(COc1ccc2c(c1)OCO2)Nc1ccc(Cl)cn1,n,n,n,n,n
COc1ccc(-c2cc3ccccc3n2CC(O)CN2CCC(C)CC2)cc1 (configuration not stated),n,n,5.7,n,n
O=C(NC1CCCCN(Cc2cccc(C(F)(F)F)c2)C1=O)C1C2CC3CC(C2)CC1C3 (configuration not stated),n,x,n,n,n
O=C(COC(=O)c1c(F)cccc1Cl)NC1CCCCC1,n,n,n,n,1.0
Cc1ccc(-n2c(SCc3cccc(F)c3)nc3sc4c(c3c2=O)CCCC4)cc1,n,x,n,n,n
CCC(c1nnc(SCc2nc3ccccc3s2)n1Cc1ccccc1)N(C)C (configuration not stated),n,n,5.7,n,n
CCCCCc1nnc(NC(=O)C2COc3ccccc3O2)s1 (configuration not stated),n,n,5.6,n,n
c1ccc(CCNc2ncnc3c2cnn3-c2ccccc2)cc1,3.7,n,n,11.9,n
COC(=O)N(C)C[C@@H]1OCc2ccccc2-c2c(n(C)c3ccccc23)C(=O)N([C@H](C)CO)C[C@@H]1C,3.8,n,n,n,n
COc1ccc(NC(=S)N/C(=N/S(=O)(=O)c2ccc(C)cc2)c2ccccc2)cc1,n,n,n,n,n
O=C(O)c1cc(NC(=O)C2CCCO2)cc(C(=O)O)c1 (configuration not stated),n,n,n,n,n
C=CCn1c(SCC(=O)NCCc2ccccc2)nc2c([nH]c3ccccc32)c1=O,n,n,n,n,1.0
O=C(CSc1ncccn1)c1ccccc1Br,n,4.3,n,n,n
COc1ccc(-c2nc3c(Br)c(N)c(Br)cc3o2)cc1,x,n,x,x,x
CC(CCN1CCC(C(O)(c2ccccc2)c2ccccc2)CC1)Oc1cccc(C(F)(F)F)c1 (configuration not stated),n,x,6.4,n,n
COC(=O)C[C@H]1CC[C@H]2[C@H](COc3ccc(NC(=O)Nc4ccccc4F)cc3C(=O)N2C)O1,n,x,n,n,n
O=C(N/N=C/c1ccc(O)c(O)c1)N/N=C/c1ccc(O)c(O)c1,n,n,7.3,n,n
c1ccc(CNc2nc(-c3cccnc3)cs2)cc1,n,n,n,11,n
CCOC(=O)c1c(CN2CCC(C)CC2)n(C)c2cc(Br)c(OC)cc12,n,4.9,n,n,n
O=C1c2cccc3cccc(c23)C(=O)N1CCO,n,n,n,n,n
O=[N+]([O-])c1ccccc1Oc1ccccc1Cl,n,n,n,n,n
CCN(C(=O)COC(=O)c1ccc(Sc2ncn[nH]2)c([N+](=O)[O-])c1)c1ccccc1,n,x,n,n,n
SMILES,DAX1 inh-1,DAX1 inh-2,hcDAF-12 act,hgDAF-12 ag,ssDAF-12 act
O=C(Cn1cc2c(n1)CCCCC2)N1CCc2ccccc21,n,n,6.3,n,n
Cn1cc(CCNC(=O)CCc2nnc(CCCCc3ccccc3)o2)cn1,n,n,n,12,n
O=c1[nH]n(-c2ccccc2)c(=O)c(Cl)c1Cl,x,n,x,x,x
CCCC[C@H]1C2CC(OC(=O)Nc3cccc(Br)c3)C(C2)[C@H]2CCCCN21 (some centres not stated),n,x,n,n,n
COC(=O)[C@@H](C)NC(=O)c1ccc2oc(CCc3ccccc3)nc2c1,n,n,n,11,n
O=C(NCCCN1CCCC1=O)c1cccc(S(=O)(=O)N2CCCCC2)c1,4.4,n,n,n,n
Cc1ccc(S(=O)(=O)/N=C(/NC(=S)Nc2cccc(C)c2)c2ccccc2)cc1,n,n,n,n,n
CCOC(=O)N1CCC(n2c(SCC(=O)NCCC3=CCCCC3)nc3ccccc3c2=O)CC1,n,4.4,n,n,n
CCOc1ccc(NC(=O)Nc2ccccc2SC)cc1,n,4.5,n,11,n
Cc1cc(O)cc(=O)n1-c1cccc(Br)c1,n,x,n,n,n
Cc1ccc(/C=N\NC(=O)COc2ccc(C)cc2[N+](=O)[O-])cc1,n,7.0,n,n,n
Cn1c2ccccc2c2cc(C(=O)O)ccc21,n,n,5.9,n,n
Cc1ccc(Nc2nc(N)c([N+](=O)[O-])c(NCCO)n2)cc1C,n,4.4,n,n,n
C/C(=N\OC(=O)Nc1ccccc1)c1ccc(C)cc1,n,5.9,n,n,n
Cc1ccc(S(=O)(=O)NC2c3cccc4cccc(c34)C2Sc2nncn2C)cc1 (configuration not stated),n,n,n,n,n
Cc1n[nH]c(C)c1CCC(=O)N/N=C/c1c(C)[nH]c2ccccc12,n,6.2,n,n,n
COc1ccc(N2CCCN(CC(=O)Nc3ccccc3C)CC2)cc1,n,x,n,n,n
O=[N+]([O-])c1ccc(C2Nc3cccc4cccc(c34)N2)cc1,n,n,n,n,1.6
CCOc1ccccc1C(=O)Nc1ccc(S(=O)(=O)Nc2nccc(C)n2)cc1,n,n,6.2,n,n
O=C(N/N=C/c1ccc(-c2cccc([N+](=O)[O-])c2)o1)c1cccs1,n,n,5.7,n,1.8
CC(NC(=O)Nc1ccc(Cl)cc1)C(c1cccs1)N1CCOCC1 (configuration not stated),n,n,n,n,1.5
N#Cc1ccccc1NC(=O)c1ccc2c(c1)OCCO2,n,n,n,n,n
CCOC(=O)CCc1c(C)nc(SCC(=O)O)c(C#N)c1C,n,n,n,n,n
COC(=O)CN1C(=O)C(O)(CC(=O)c2ccc(C)cc2)c2cc(Br)ccc21 (configuration not stated),n,4.5,n,n,n
CCOc1ncccc1C(=O)NCc1ccccc1F,n,n,n,n,n
SMILES,DAX1 inh-1,DAX1 inh-2,hcDAF-12 act,hgDAF-12 ag,ssDAF-12 act
O=C(OCCN1CCN(C2CN(Cc3cn(Cc4ccccc4C(F)(F)F)nn3)S(=O)(=O)C2)CC1)c1cc2ccccc2o1 (configuration not stated),n,x,n,n,n
COc1ccc(NC(=O)NC(C)C2CC3CCC2C3)cc1 (configuration not stated),n,n,n,n,17.1
O=C(Nc1cccc(F)c1)c1ccc2c(c1)OCCO2,n,n,6.3,13,n
CC(C)(C)NC(=O)CON=C1c2ccccc2-c2ccccc21,n,n,n,n,n
COC(=O)c1c(C)c[nH]c1C,n,5.3,n,n,n
N#Cc1cccc(NC(=O)OC2CC3CC2[C@H]2CCCCN2[C@H]3Cc2ccccc2)c1 (some centres not stated),n,x,n,n,n
C[C@H]1[C@H](NC(=O)c2cccc(Cl)c2)CC[C@@]23CCCN2C(=O)CCC[C@@H]13,x,x,n,n,n
Cc1ccc(C(=O)Nc2nc(C)c(C(=O)N(C)C)s2)o1,4.4,n,n,n,n
Cc1cc(C)c(S(=O)(=O)Nc2nnc(CC(C)C)s2)c(C)c1,n,4.4,n,n,n
